# Data from PubChem BioAssay (Tox21).
# Unmarked numbers belong to inactive results. Calls follow the shape of the dose curve; as a rule, active = well fitted activation curve with a large enough effect in the repeat runs; inconclusive = weak or mixed curves; inactive = flat fitted curve, though single readings scatter. Records with an inconclusive call do not appear.
# Experiment: A CellTox Green Cytotoxicity Assay to monitor cytotoxicity in HepG2 cells - 0 hour (AID 1224882); also: nearly all actives have a fitted effect of over 35% in size
# Conditions: CellTox Green fluorescence; series mostly up to 76.8 µM; cytotoxicity: at the top concentration
# Method in brief: (§1)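 Measurements at 0, 8, 16, 24, 32 and 40 h of treatment captured CellTox Green fluorescence in HepG2 cells that had been co-plated with reagent and preincubated 5 h at 37 C/5% CO2.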
# % is scaled to controls: 0 for no effect and ±100 for the full control effect.
row,SMILES,cytotoxicity
1,CCC1(c2ccccc2)C(=O)NC(=O)NC1=O,0.0981%
2,OCCBr,0.54%
3,BrCCCCCCBr,0.746%
4,CCCCCCBr,-7.58%
5,Fc1cc(Br)ccc1CBr,-11.2% [at 35.3 µM]
6,Cc1cnc[nH]1,-7.33%
7,NC(=O)O,-0.0224%
8,CCOP(=S)(OCC)SCSc1ccc(Cl)cc1,-0.0466%
9,CC1CCC(=O)O1 (configuration not stated),-0.355%
10,ClC(Cl)Br,2.08%
11,[O]=[Cd],5.14%
12,Clc1cccc(N2CCNCC2)c1,0.739% [at 35.3 µM]
13,c1cc2c(c(N3CCNCC3)c1)OCCO2,-22% [at 35.3 µM]
14,CC(=O)CC(c1ccc(Cl)cc1)c1c(O)c2ccccc2oc1=O (configuration not stated),-2.46%

# Experiment: A CellTox Green Cytotoxicity Assay to monitor cytotoxicity in HepG2 cells - 32 hour (AID 1224883); also: nearly all actives have a fitted effect of over 50% in size
# Conditions: CellTox Green fluorescence; series mostly up to 76.8 µM; cytotoxicity increase: at the top concentration
# Method in brief: as §1
row,SMILES,cytotoxicity increase
1,CNC(=O)Oc1ccccc1C1OCCO1,-8.7%
2,N#CC(Cl)(Cl)Cl,5.92%
3,Nc1cc2c3c(c1)C(c1ccccc1)=N[C@@H](NC(=O)c1cccnc1)C(=O)N3CC2,-12.5%
4,C#CCN1C(=O)COc2cc(F)c(N3C(=O)C4=C(CCCC4)C3=O)cc21,-5.43%
5,CCCCOC(=O)[C@@H](C)Oc1ccc(Oc2ccc(C#N)cc2F)cc1,-5.9%
6,CCOC(=O)C1(c2ccccc2)CCN(CCc2ccc(N)cc2)CC1,1.72% [at 35.3 µM]
7,ClCC(Cl)(Cl)Cl,2.09%
8,CC(Oc1ccc(Oc2ncc(C(F)(F)F)cc2Cl)cc1)C(=O)O (configuration not stated),17.4%
9,Cc1ncsc1CCCl,-1.47% [at 35.3 µM]
10,CCN(Cc1ccc(Cl)nc1)/C(=C/[N+](=O)[O-])NC,-11.4% [at 35.3 µM]
11,C[C@]12CC[C@H]3[C@@H](CC=C4C[C@@H](O)CC[C@@]43C)[C@@H]1CC[C@@H]2O,0.689% [at 35.3 µM]
12,NC1=NC(=O)C(c2ccccc2)O1 (configuration not stated),-19.3% [at 35.3 µM]
13,Cc1cccc(C#N)c1,-0.443%
14,Clc1ccccc1N1CCNCC1,-2.57% [at 35.3 µM]
15,COP(=S)(OC)Oc1c(Cl)cc(C)cc1Cl,-10.3%
16,CN1CCC(N(Cc2ccccc2)c2ccccc2)CC1,22.3% [at 35.3 µM]
17,CC(C)CC#N,-2.28%
18,CN1C[C@@H](NS(=O)(=O)N(C)C)C[C@@H]2c3cccc4c3c(cn4C)C[C@H]21,-0.544% [at 35.3 µM]
19,CCN(CC)C(C)C(=O)c1ccccc1 (configuration not stated),5.3% [at 35.3 µM]

row,SMILES,cytotoxicity increase
1,CNC(=O)Oc1cccc(C(C)C)c1,-8.7%
2,CC(=O)CCc1ccc2c(c1)OCO2,-13.7%
3,O=NN1CCN(N=O)CC1,6.32%
4,C=C(C)[C@@H]1CC=C(C=O)CC1,-4.53%
5,CNC(=O)Oc1c(C(C)(C)C)cc(C)cc1C(C)(C)C,-5.77%
6,CCC1(c2ccccc2)C(=O)NC(=O)NC1=O,3.92%
7,OCCBr,0.202%
8,BrCCCCCCBr,0.616%
9,CCCCCCBr,-18.3%
10,Fc1cc(Br)ccc1CBr,-21.4% [at 35.3 µM]
11,Cc1cnc[nH]1,-6.51%
12,NC(=O)O,-19.2%
13,CCOP(=S)(OCC)SCSc1ccc(Cl)cc1,-5.1%
14,CC1CCC(=O)O1 (configuration not stated),-11.2%
15,ClC(Cl)Br,6.3%
16,[O]=[Cd],-0.354%
17,Clc1cccc(N2CCNCC2)c1,3.35% [at 35.3 µM]
18,c1cc2c(c(N3CCNCC3)c1)OCCO2,-27.1% [at 35.3 µM]
19,CC(=O)CC(c1ccc(Cl)cc1)c1c(O)c2ccccc2oc1=O (configuration not stated),-6.93%
